# According to PMC4336329 (PLoS ONE, 2015):
# About 14,000 (4.5%) of roughly 310,000 compounds showed an effect of 50% or more. The effect is printed as a negative number. The sample as a whole holds a higher share of strong results than the screen did.
# Molecular target: human ether-à-go-go-related gene (hERG) potassium channel (human, UniProt Q12809)
# Experiment: primary screen, population patch clamp on CHO cells stably expressing hERG; higher = less effect of the substance
# 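Also: peak tail current of the secondary pulse compared with the same well before compound.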
# human ether-à-go-go-related gene (hERG) potassium channel, sequence (Q12809 whole entry, looked up): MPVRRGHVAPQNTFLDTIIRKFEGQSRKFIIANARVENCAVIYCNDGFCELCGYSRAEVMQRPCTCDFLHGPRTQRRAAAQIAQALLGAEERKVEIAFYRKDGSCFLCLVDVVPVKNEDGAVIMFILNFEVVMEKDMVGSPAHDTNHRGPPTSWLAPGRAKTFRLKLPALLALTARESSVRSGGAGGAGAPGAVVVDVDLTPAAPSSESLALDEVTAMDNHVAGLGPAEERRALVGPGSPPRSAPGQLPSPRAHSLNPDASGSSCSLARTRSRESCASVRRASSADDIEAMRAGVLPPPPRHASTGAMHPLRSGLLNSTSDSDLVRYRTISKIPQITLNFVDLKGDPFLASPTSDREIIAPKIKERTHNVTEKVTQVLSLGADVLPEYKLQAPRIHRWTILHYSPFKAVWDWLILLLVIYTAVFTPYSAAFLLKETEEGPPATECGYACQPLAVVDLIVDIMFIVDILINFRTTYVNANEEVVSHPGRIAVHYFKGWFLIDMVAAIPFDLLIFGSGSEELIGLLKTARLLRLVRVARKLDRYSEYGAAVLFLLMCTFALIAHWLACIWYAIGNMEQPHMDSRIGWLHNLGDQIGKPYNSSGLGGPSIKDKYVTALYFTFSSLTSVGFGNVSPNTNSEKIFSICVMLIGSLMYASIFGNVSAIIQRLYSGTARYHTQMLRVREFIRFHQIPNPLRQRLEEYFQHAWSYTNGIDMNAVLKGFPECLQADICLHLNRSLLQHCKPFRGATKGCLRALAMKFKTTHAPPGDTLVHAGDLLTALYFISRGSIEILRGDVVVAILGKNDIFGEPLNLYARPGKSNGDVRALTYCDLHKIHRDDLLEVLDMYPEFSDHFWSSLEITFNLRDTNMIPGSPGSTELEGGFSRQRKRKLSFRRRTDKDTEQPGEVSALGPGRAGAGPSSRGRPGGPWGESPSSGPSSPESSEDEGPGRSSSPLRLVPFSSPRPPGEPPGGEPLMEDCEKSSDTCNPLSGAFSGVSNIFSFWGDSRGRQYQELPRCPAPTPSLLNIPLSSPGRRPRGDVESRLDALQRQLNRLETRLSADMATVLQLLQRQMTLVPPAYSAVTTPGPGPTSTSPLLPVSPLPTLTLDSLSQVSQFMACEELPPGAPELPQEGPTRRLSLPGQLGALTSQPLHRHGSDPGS
row,SMILES,"hERG current change (%, negative = inhibition) at 10uM [%]"
1,Cc1ccc(NC(=O)NCc2ccccn2)cc1,37.7
2,COc1ccc(NC(=O)C(CCSC)N2C(=O)c3ccccc3C2=O)cc1 (stereo not shown),-10.3
3,CC1=NNC(=O)C1CCC(=O)N/N=C/C=C/c1ccccc1 (stereo not shown),1.22
4,CN(C)C=O.O=C(COC(=O)c1ccc(S(=O)(=O)N2CCCC2)cc1)Nc1cccnc1Cl,7.25
5,COc1ccc(C(=O)C2CCCN(Cc3c(F)ccc(F)c3F)C2)c(OC)c1 (stereo not shown),-30.9
6,Cc1cccc(NC(=O)CSc2nc(COc3ccccc3)nc3ccccc23)c1C,13.5
7,CCCN1CCN(C(=O)C2CCN(c3nnc(C)c4c(C)n(-c5ccc(C)cc5)nc34)CC2)CC1,-32.3
8,O=C1N(Cc2cccc(Cl)c2)C[C@@H]2C[C@@H](c3ccco3)N3CCC[C@@]123,-25.9
9,Cc1ccc2nc3c(cc(C(N)=S)c(=N)n3CCCOC(C)C)c(=O)n2c1,-74.4
10,CSc1ccccc1C(=O)C1CCCN(C(=O)c2cc(C(C)C)no2)C1 (stereo not shown),-69.6
11,COc1ccc(N2CCN(C(=O)c3cn(CC4CCCCC4)nn3)CC2)cc1,-14.3
12,C=CCNC(=O)CN1C(=O)NC(C)(c2ccc(OC)cc2)C1=O (stereo not shown),-14.2
13,CCOC(=O)CSc1ccc2nnc(-c3ccccc3)n2n1,-39.3
14,COc1ccc(C(=O)/C=C/c2ccc(OC)c(CN3CCOCC3)c2)cc1,-56.3
15,O=[N+]([O-])c1ccc(OCC(O)CN2CCN(c3ccccc3F)CC2)cc1 (stereo not shown),-75.3
16,COc1cc(C(CC(=O)N2CCCC2)c2c(OC)cc(OC)c3c(-c4ccccc4)cc(=O)oc23)cc(OC)c1OC (stereo not shown),-10.5
17,O=C(Nc1ccccc1C(=O)O)c1cc(S(=O)(=O)N2CCCCC2)cs1,10.1
18,NS(=O)(=O)c1ccc2nc(NC(=O)Nc3ccc(F)cc3)sc2c1,6.61
19,Cc1ccc2[nH]c(=O)c(CN3CCCCC3)c(-c3ccccc3)c2c1,-53.6
20,CCOc1ccc(Cc2nnc(N)s2)cc1OCC,-6.21
21,O=C(c1ccco1)N1N=C(c2cccs2)CC1c1ccc(F)cc1 (stereo not shown),-29
22,C=CCNC(=O)C1CCN(c2nc(C)cc(-c3ccccc3)n2)CC1,-51.3

row,SMILES,"hERG current change (%, negative = inhibition) at 10uM [%]"
1,Cc1nc2cc(-c3cccc(F)c3)nn2c(C)c1CCC(=O)N1CCN(c2ccccn2)CC1,-13.1
2,CCCn1c(C)cc(/C=C(\C#N)C(=O)O)c1C,10.4
3,COc1ccc(N(CC(=O)N2CCc3ccccc32)S(=O)(=O)c2c(C)n[nH]c2C)cc1,-18.6
4,O=C(CSc1nnc(CNC(=O)c2cccs2)o1)NC1CCCCC1,-24
5,COc1ccccc1N1CCN(C2CCN(C(=O)COc3cccc(C)c3)CC2)CC1.O=C(O)C(=O)O,-67.8
6,CCCN1CCN(CCCNC(=O)Cn2nc(-c3ccc(Cl)cc3)ccc2=O)CC1,-50.8
7,O=C(O)C(=O)O.c1ccc(CN2CCN(CCOCCOc3cccc4ccccc34)CC2)cc1,-43.3
8,C(=C\c1ccccc1)/CSc1nnc(-c2cccnc2)n1Cc1ccco1,-70.8
9,COc1ccc(CN(CCC(c2ccccc2)C2CCOC(C)(C)C2)C(C)=O)cc1 (stereo not shown),-11.6
10,COc1ccc(COC(=O)c2cc([N+](=O)[O-])ccc2N2CCOCC2)cc1F,-62.5
11,Cc1c2cnn(CC(=O)N3CCC4(CC3)OCCO4)c(=O)c2c(C)n1Cc1ccc(F)cc1,-7.31
12,CCOC(=O)/C=C/[C@H]1CCc2cccc(Cl)c2O1,9.23
13,O=C(COC(=O)C12CC3CC(CC(O)(C3)C1)C2)NCCc1ccc(Cl)cc1,-10.8
14,Cc1cc(C)c(NC(=O)COC(=O)c2ccc([N+](=O)[O-])s2)c(C)c1,0.0437
15,CCOc1ccc(CNC(=O)CCCn2nc(CC)n3c(cc4occc43)c2=O)cc1,-24.7
16,COc1ccccc1NC(=O)c1ccc(C)c(S(=O)(=O)N2CCCCC2)c1,-8.22
17,Cc1ccc(S(=O)(=O)N(CC(=O)N2CCOCC2)C2CCCCC2)cc1,-23.3
18,OCC[C@H]1C[C@H](O)[C@@H](O)[C@]2(OCc3ccccc32)O1,11.9
19,Cc1cccc(C)c1NC(=O)CSc1nnc(-c2ccco2)n1N,-4.1
20,O=C(Nc1cc(Cl)ccc1C(=O)O)c1ccc(CN2C(=O)c3ccccc3C2=O)cc1,20.7
21,COc1cccc(OC)c1C(=O)OCC(=O)NCC(C)C,24.7
22,CCOC(=O)c1c(-c2ccccc2)csc1NC(=O)CSc1ccccc1,-4.13

row,SMILES,"hERG current change (%, negative = inhibition) at 10uM [%]"
1,COc1ccc(CNCCC(c2ccccc2)c2ccc(OC(C)C)cc2)cc1OC (stereo not shown),-69.7
2,O=S(=O)(Nc1cccc2c1CCCC2)c1ccc(Cl)cc1,-9.87
3,CCC(C)n1c(-c2cccs2)nc2nc3ccccc3nc21 (stereo not shown),-4.95
4,COc1ccc(NC(=S)N(Cc2cccnc2)Cc2ccco2)cc1,-24.5
5,O=C1COc2ccc3ccccc3c21,-4.35
6,O=S(=O)(c1ccc(F)cc1)N1CCC2(CC1)OCCN2S(=O)(=O)c1cccs1,-10.9
7,COc1cccc(-c2cccc(NC(=O)C3CCN(CC4CCOC4)CC3)c2)c1 (stereo not shown),-53.2
8,COc1cccc(NC(=O)CN(C)C(C)C(=O)Nc2ccc(C(C)=O)cc2)c1 (stereo not shown),-22.9
9,COc1ccc(CNCc2cc3c(cc2[N+](=O)[O-])OCO3)cc1.O=C(O)C(=O)O,-40.8
10,COc1cc(NC(=O)CN(c2cc(C)cc(C)c2)S(=O)(=O)c2c(C)[nH]c(=O)[nH]c2=O)cc(OC)c1,-27.8
11,CCN1CCN(C(=O)c2cc3c(s2)-c2c(C)cccc2OC3)CC1,-17.8
12,Cc1ccc(CNCC2CCCO2)o1 (stereo not shown),7.37
13,O=C(N/N=C/C=C\c1ccco1)c1cccnc1,8.4
14,O=C(CN1CCN(Cc2ccccc2)CC1)N/N=C/c1cccs1,-22.9
15,CC(NC(=O)c1nn(C)c(=O)c2ccccc12)c1ccc(F)cc1 (stereo not shown),-3.84
16,COc1ccc(CCn2c(=N)c(S(=O)(=O)c3ccc(Cl)cc3)cc3c(=O)n4ccccc4nc32)cc1,20.5
17,COc1ccc(OCC(O)CN2CCC(CN3C(=O)c4cccc5cccc(c45)C3=O)CC2)cc1.Cl (stereo not shown),-59.1
18,COc1ccc(-c2nn3c(C4CCCCC4)nnc3s2)cc1OC,-15.2
19,COc1ccc(OC)c(CNC(=O)CCn2c(=O)c3cccn3c3ccc(F)cc32)c1,-62.2
20,COc1ccc(OC)c(NC(=O)CCCNC(=O)c2ccc(Cl)cc2)c1,-9.27
21,COc1ccc(C(=O)N2CCN(S(=O)(=O)c3ccc(F)cc3)CC2)cc1OC,10.9
22,CC(=O)NC(=O)COC(=O)/C=C/c1c(C)nn(Cc2c(Cl)cccc2Cl)c1Cl,-2.82

row,SMILES,"hERG current change (%, negative = inhibition) at 10uM [%]"
1,Cc1cc(C)c2cccc(N)c2n1,20.7
2,COCCCn1c(N)c(C(=O)NCc2ccco2)c2nc3ccccc3nc21,4.53
3,COc1ccccc1CNC(=O)CCc1cn(C)c2ccccc12,-2.68
4,Cc1ccc(NCc2nnc(SCC(N)=O)n2CC2CCCO2)c(C)c1 (stereo not shown),8.71
5,CCC(=O)c1cn(Cc2ccccc2)c2ccccc12,-7.05
6,CN(C)S(=O)(=O)c1cccc(-c2nn(-c3ccccc3)cc2/C=C(/C#N)C(=O)NCc2ccco2)c1,-26.9
7,CC(C)CCN(CC(=O)NC1CCCC1)C(=O)C(=O)Nc1ccc2c(c1)OCCO2,11
8,COc1ccc(CN2CCC(Oc3ccc(C(=O)N4CCCCC4)cc3)CC2)cc1C,-45.7
9,COc1ccc(-c2cc(C(=O)N/N=C(\C)c3cccnc3)c3ccccc3n2)cc1,8.87
10,O=C(NCCCCNC(=O)c1ccccc1F)c1ccccc1F,14.8
11,O=C(CCC1CCCN(Cc2ccc3c(c2)OCCO3)C1)NCc1ccccc1F (stereo not shown),-24.2
12,CCC(=O)NCCNc1nc2cc(C)cc(C)c2cc1C#N,58.1
13,O=C(Nc1oc2ccccc2c(=O)c1-c1ccc(Cl)cc1)c1ccco1,-20.4
14,CN1CCN(CC(=O)NC23CC4CC(CC(C4)C2)C3)CC1.Cl,4.19
15,CCC(C)NS(=O)(=O)c1cccs1 (stereo not shown),7.86
16,C/C(CC(=O)NCc1ccco1)=N\NC(=O)c1ccc(Cl)cc1Cl,8.44
17,Cn1cc(S(=O)(=O)N2CCOCC2)cc1C(=O)Nc1cccc(Cl)c1,-10.4
18,COc1ccc(NC(=S)NC2CC3CCC(C2)N3Cc2ccco2)cc1 (stereo not shown),-30.1
19,CCOC(=O)c1cccc(NC(=O)CNC(=O)C2CCCCC2)c1,-3.8
20,CCCN1CCC(NC(=O)Nc2cc(Cl)ccc2OC)CC1,-19.1
21,CCCCC[C@H]1CN(CCCC)C(=O)[C@@H]1CC(=O)NCc1ccccc1,-73.5
22,COc1ccccc1NC(=O)CN1CCN(CC(=O)Nc2ccc(OCc3ccccc3)cc2)CC1,-25.1
